# Reference: PubChem BioAssay AID2553 (Johns Hopkins Ion Channel Center, 2010)
# Screen size: about 310,000 compounds; about 3,300 (1.1%) were called active.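 Rule for the calls: active = B-score under library mean minus 3 SD, initial fluorescence not abnormally high, positive integrated signal ratio; inactive = the rest.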 For the sample, actives were picked, then their nearest neighbours and some compounds at random.
# Biological target: Short transient receptor potential channel 6 (Mus musculus) (UniProt Q61143)
# Sequence (Q61143 whole entry, looked up): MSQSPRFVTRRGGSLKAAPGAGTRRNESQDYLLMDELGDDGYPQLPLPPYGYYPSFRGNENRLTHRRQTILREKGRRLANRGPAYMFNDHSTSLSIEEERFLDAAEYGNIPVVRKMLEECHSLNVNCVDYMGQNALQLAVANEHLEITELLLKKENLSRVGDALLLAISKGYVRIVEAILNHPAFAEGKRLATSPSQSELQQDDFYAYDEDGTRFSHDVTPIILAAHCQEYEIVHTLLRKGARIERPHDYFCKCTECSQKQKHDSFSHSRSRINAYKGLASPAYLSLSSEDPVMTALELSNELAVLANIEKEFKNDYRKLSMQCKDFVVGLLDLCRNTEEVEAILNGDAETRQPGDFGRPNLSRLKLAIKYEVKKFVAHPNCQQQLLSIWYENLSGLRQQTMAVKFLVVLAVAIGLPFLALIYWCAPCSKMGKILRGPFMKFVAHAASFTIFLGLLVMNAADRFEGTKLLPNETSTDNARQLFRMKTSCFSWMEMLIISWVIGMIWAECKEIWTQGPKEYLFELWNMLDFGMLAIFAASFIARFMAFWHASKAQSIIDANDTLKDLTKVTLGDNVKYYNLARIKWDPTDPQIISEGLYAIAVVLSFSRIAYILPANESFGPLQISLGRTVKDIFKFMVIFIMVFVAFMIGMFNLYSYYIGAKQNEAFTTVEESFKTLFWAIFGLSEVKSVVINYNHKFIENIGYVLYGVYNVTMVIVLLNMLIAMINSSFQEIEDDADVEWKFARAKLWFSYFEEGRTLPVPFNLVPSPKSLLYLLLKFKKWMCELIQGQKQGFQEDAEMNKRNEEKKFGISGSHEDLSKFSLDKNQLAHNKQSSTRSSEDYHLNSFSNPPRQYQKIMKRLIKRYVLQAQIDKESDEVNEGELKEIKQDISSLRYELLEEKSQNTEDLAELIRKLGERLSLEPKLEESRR
# Assay: mouse TRPC6 channel inhibitors, primary screen, cell-based, HEK293, membrane potential dye (AID 2553);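 for B-score: B-score derived from integrated fluorescence ratio over the kinetic read; more negative B-score means stronger inhibition of depolarization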
# Details: ACh-evoked depolarization, at 10 µM; hits give low values
row,SMILES,B-score
1,CCN1CCN(c2c(Cl)cccc2NC(=O)c2ccc(Br)o2)CC1,-12.2 (active)
2,CCCCN(C)CCCNC(=O)c1cc(-c2cccs2)nc2ccccc12,-6.6 (active)
3,Cc1ccccc1C(OCCN(C)C)C1CCCCC1 (stereo unspecified),inactive
4,Cn1c(=O)n(C)c2cc(S(=O)(=O)Nc3ccc(F)cc3)ccc21,inactive
5,CCOc1ccccc1N1CCN(C(=O)c2ccc3[nH]c(C)c(C)c3c2)CC1,inactive
6,COc1ccc(-c2cc(C(=O)Nc3ccccc3O)c3ccccc3n2)cc1,inactive
7,CCCC(C)C(=O)NCc1ccncc1 (stereo unspecified),inactive
8,Clc1cc(NC2CCCCC2)ncn1,inactive
9,O=C(COc1ccccc1)Nc1ccc(F)cc1,inactive
10,O=C(O)C(c1ccccc1)C1(O)CCCCC1 (stereo unspecified),inactive
11,CCOC(=O)/C=C/CN(C(=O)OC(C)(C)C)S(=O)(=O)N1CC=CC1,inactive
12,O=S(=O)(Cc1ccccc1)c1nc2ccccc2n1Cc1ccccn1,inactive
13,CSCCC(NC(=O)c1ccc(=O)n(C)n1)c1nc2ccccc2[nH]1 (stereo unspecified),-4.99 (active)
14,CC(=O)c1cc(C#N)c(SCC(=O)Nc2nccs2)nc1C,inactive
15,O=C(O)CCCCCNc1ncnc2ccc(Br)cc12,inactive
16,CCCCNC(=O)C1CCC(CNS(=O)(=O)c2ccc(NC(C)=O)cc2)CC1 (stereo unspecified),inactive
17,CCOC(=O)c1c(/N=C/c2cc(C)ccc2O)sc2c1CCC2,inactive
18,CCOC(=O)N1CCN(C(=O)COc2ccc(Br)cc2)CC1,inactive
19,COc1cc(OC)cc(C(=O)NCCCn2ccnc2)c1,inactive
20,COC(=O)c1cc(-c2cccs2)nc2ccccc12,inactive
21,COCCCN1C(=O)C(=O)/C(=C(/O)c2ccc(S(=O)(=O)N3CCOCC3)cc2)C1c1ccc(F)cc1 (stereo unspecified),inactive
22,CC(C)N1CCC(N2CCN(Cc3cccnc3)CC2CCO)CC1 (stereo unspecified),inactive
23,Cc1c(C(=O)c2cccc([N+](=O)[O-])c2)c2ccccn2c1CCC#N,inactive
24,COc1ccc(CC(=O)Nc2sc(Cc3ccccc3)c(C)c2C(N)=O)cc1,-7.08 (active)

row,SMILES,B-score
1,COCCNc1ccc(-c2n[nH]c(=O)c3ccccc23)cc1[N+](=O)[O-],inactive
2,CC(C)NC(=O)COCc1cc(-c2ccc3c(c2)OCO3)on1,inactive
3,CCc1c(O)nc(SCC(=O)Nc2ccccc2)n(C(C)CC)c1=O (stereo unspecified),inactive
4,CCCCNc1nc2ccccc2nc1NS(=O)(=O)c1cccs1,inactive
5,Cc1cccc(N2CCN(C(C)C(=O)N3CCc4ccccc43)CC2)c1C (stereo unspecified),inactive
6,CCc1ccc(NC(=O)Cn2nc(C)c([N+](=O)[O-])c2C)cc1,inactive
7,CC(NC(=O)CCC(=O)N1CCN(S(=O)(=O)c2ccc(Cl)cc2)CC1)c1ccccc1 (stereo unspecified),inactive
8,CCOc1ccc(C2c3[nH]c4ccccc4c3CCN2Cc2cccn2-c2ncccn2)cc1 (stereo unspecified),inactive
9,CCCc1cc(=S)n2c([nH]c3ccccc32)c1C#N,-12.9 (active)
10,O=C(CNCc1ccco1)Nc1cc(S(=O)(=O)N2CCOCC2)ccc1N1CCCC1,inactive
11,CCOc1ccc(/C(O)=C2/C(=O)C(=O)N(Cc3cccnc3)C2c2ccc(N(C)C)cc2)c(C)c1 (stereo unspecified),-6.27 (active)
12,C/C(=N\NC(=O)C1(C)CC1(Br)Br)c1ccc(C)cc1C (stereo unspecified),inactive
13,O=C(Nc1cccc(Cl)c1)Nc1ccccc1NS(=O)(=O)c1cccs1,-5.11 (active)
14,Cc1ccc(C(=O)Oc2ccc(C(=S)N3CCOCC3)cc2)cc1,inactive
15,Cc1ccc2c(c1)C1CN(C)CCC1N2C(=S)Nc1ccc(Cl)cc1Cl (stereo unspecified),-5.46 (active)
16,N=c1c2c3c(sc2nc2n1CCCCC2)CCCC3,-10.6 (active)
17,Cn1c(=NC(=O)c2ccco2)sc2cccc(F)c21,inactive
18,COc1ccc(NC(=O)CSc2nnc(-c3ccccc3F)n2C2CC2)cc1S(N)(=O)=O,inactive
19,Cc1cc(Nc2ccc(C(=O)N3CCCCC3)cc2)c2cccc(C)c2n1,inactive
20,CC1(C)Cc2c(sc3nc4n(c(=N)c23)CCCCC4)CO1,inactive
21,COc1ccc(NC(=O)CN(C)C(=O)c2ccc(COc3ccccc3)o2)cc1,inactive
22,N=c1n(CCc2ccccc2)c2ccccc2n1Cc1ccccc1F,-5.3 (active)
23,Cc1ccc(Oc2nc(-c3ccccn3)nc3ccccc23)cc1,inactive
24,CCOC(=O)CNC(=O)N1c2ccccc2Sc2ccccc21,inactive

row,SMILES,B-score
1,CCOc1ccc2nc(NC(=O)c3cc([N+](=O)[O-])ccc3N3CCOCC3)sc2c1,inactive
2,CCOc1cccc(/C=N/NC(=S)NCCN2CCOCC2)c1O,inactive
3,Cc1ccc(S(=O)(=O)N(c2cccc(C)c2)C2CCS(=O)(=O)C2)cc1 (stereo unspecified),inactive
4,CCN(CC)CCn1cnc2c1c(=O)[nH]c(=O)n2Cc1ccccc1,inactive
5,Cc1ccc(NC2CCCN(C(=O)CCc3cn[nH]c3)C2)cc1C (stereo unspecified),inactive
6,CC1CC(C)CN(C/C=C/c2ccccc2[N+](=O)[O-])C1 (stereo unspecified),-10.9 (active)
7,COc1ccc(Cc2nnc(SCC(=O)N(c3ccccc3)C(C)C)n(N)c2=O)cc1,inactive
8,COc1ccccc1OCC(O)CN1CCOCC1 (stereo unspecified),inactive
9,COc1cccc(CC(=O)N2CCCC(CCC(=O)N3CCN(c4ccccn4)CC3)C2)c1 (stereo unspecified),inactive
10,CCC(C)(C)NC(=O)C(c1ccc(OC)cc1)N(C(=O)CCC(=O)Nc1cc(C)on1)c1ccc(OC)cc1OC (stereo unspecified),inactive
11,Cc1ccc(NC(=S)Nc2ccc(F)cc2)cc1,inactive
12,Cn1nc(C(F)(F)F)c(-c2ccc(F)cc2)c1NC(=O)CSCC(=O)O,inactive
13,O=S(=O)(Nc1cccc(Oc2ccc(Cl)cc2)n1)c1ccc(F)cc1,inactive
14,COc1cccc(NC(=O)Nc2nnc(N3CCCCC3C)s2)c1 (stereo unspecified),inactive
15,CN(C)C(CNC(=O)c1cccc(S(=O)(=O)Nc2ccc(Br)cc2)c1)c1ccco1 (stereo unspecified),inactive
16,O=C(CCN1CCCCC1)N=Nc1c(O)[nH]c2ccccc12,inactive
17,CCC(C(=O)OCCN(CC)CC)c1ccccc1 (stereo unspecified),inactive
18,CC(C)(C)c1ccc(C(=O)NCc2nnc(SCC(=O)N3CCCc4ccccc43)n2-c2ccccc2)cc1,inactive
19,Cc1ccc2c(c1)C1CN(C)CCC1N2C(=S)Nc1ccc(OC(F)F)cc1 (stereo unspecified),inactive
20,COc1cc(CNC2CCCCC2)c(Br)cc1OC1CCCC1,inactive
21,Nc1ccc(C(=O)N2CCN(S(=O)(=O)c3ccc(Cl)cc3)CC2)cc1[N+](=O)[O-],-5.95 (active)
22,CC(=O)OC(COc1ccc(F)cc1)Cn1cnc2ccccc21 (stereo unspecified),inactive
23,CCCCCCCCCCOC(=O)C[N+](C)(C)CC1CCCCC1O (stereo unspecified),-9.01 (active)
